Anesthetic bind: candidate novel general anesthetic via apoferritin binding; apoferritin/1-aminoanthracene competitive binding, fluorescence; Potency, µM (titrated, usually from 77.5 µM), for the others: at the top dose activity change, negative = displacement, actives largely listed as inhibitors; P02791; 350,000 compounds, 0.074% hits; AID 485281; further: potency means the concentration at half of the fitted maximal effect; on the % scale 0 is the no-effect control and ±100 the full control effect; nearly all actives have a fitted effect of over 20% in size
Target sequence (P02791 2-175 limits assumed): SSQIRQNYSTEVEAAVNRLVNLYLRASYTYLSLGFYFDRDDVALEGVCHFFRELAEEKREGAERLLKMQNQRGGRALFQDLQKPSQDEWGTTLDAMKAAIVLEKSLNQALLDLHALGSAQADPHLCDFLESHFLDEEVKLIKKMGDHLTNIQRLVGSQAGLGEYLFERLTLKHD
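10 uM apoferritin + 50% sat. 1-AMA, PBS; cpd 10 min RT; Ex380/Em535 endpoint; normalized to free probe vs complex; 4-param Hill fit; propofol titration as pos. ctrl.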
MmCpn inh: inhibitors of Methanococcus maripaludis chaperonin TRiC (MmCpn) | Potency, µM (doses to about 76.9 µM), inactives show top-dose activity, negative = inhibition, hits mostly inhibitors | 330,000 compounds, 0.031% hits | purified Mm-Cpn ATPase, ADP Transcreener TR-FRET; further: potency means the concentration at half of the fitted maximal effect; on the % scale 0 is the no-effect control and ±100 the full control effect; nearly all actives have a fitted effect of over 80% in size
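Eu-cryptate anti-ADP/ADP-d2 competition gives a ratio inversely related to ADP. Enzyme at 25 nM was pre-exposed to compound for 10 min, then given 10 uM ATP for 30 min, 37°C throughout.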
CCT chaperon mod: modulators of cytosolic chaperonin (CCT/TRiC) activity. activity change, % (test concentration not listed), hits read low. AID 651819. 360,000 compounds, 0.3% hits. purified chaperonin ATPase assay, HTRF ADP detection, 30 min; in the data active means activity change below about -30%; further: on the % scale 0 is the no-effect control and ±100 the full control effect
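First, chaperonin was dispensed at 40 nM or 20 nM final depending on batch activity. Next, compounds were pinned at 76 uM and ATP added at 10 uM. After 30 min at 37 °C, ADP detection reagents ran 30 min at ambient temperature.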
AT treatment: potential ataxia-telangiectasia treatments restoring KAP-1 phosphorylation | F2112 A-T fibroblasts, KAP-1 phosphorylation AlphaLISA; neocarzinostatin DNA damage 30 min before lysis | Potency, µM (series often up to 57.5 µM), for inactives: top-dose activation, usual class: activators | 320,000 compounds, 0.19% hits | AID 485349; further: potency means the concentration at half of the fitted maximal effect; % of control where 0% means no effect; nearly all actives have a fitted effect of over 45% in size
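ATM-like activity read as KAP-1 phosphorylation via AlphaLISA donor/acceptor antibody pairs after lysis and 6 hr at 25C. Cells were ATM-null patient fibroblasts (F2112, hTERT), dosed 60 min, then exposed to the DSB inducer NCS for 30 min.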
Numbers without * were called inactive; ? = inconclusive; . = no result given; ! = not active in a repeat; [ ] = remark or other dose. Compounds with a hit are over-represented: about 0.47% of the library has one in this group of screens. Unless noted, the call rests on the fitted dose curve; in most records, active means well fitted curve in the direction sought with a large enough effect; inconclusive means small, poorly fitted or top-dose-only effect, or another doubt; inactive means no such curve, though single readings can be large; an effect the other way counts as inactive or inconclusive.

SMILES	Anesthetic bind	MmCpn inh	CCT chaperon mod	AT treatment
O=C(COC(=O)CC1CC2CCC1C2)NC(=O)NCc1ccco1 (stereo unspecified)	12.6µM*	0.2%	-1.0	4.0%
CCOc1ccccc1CN(CCc1ccc2c(c1)OCO2)Cc1cccc(OC)c1OC	24.2%	.	.	.
CC(C)c1ccc(NC(=O)C2CC2c2ccccc2)cc1 (stereo unspecified)	35.5µM*	-0.2%	-1.4	-13.3%
O=C(Nc1cccc(Cl)c1)OCCOCCOC(=O)Nc1cccc(Cl)c1	.	.	-0.2	.
O=C(COC(=O)c1ccccn1)NC12CC3CC(CC(C3)C1)C2	7.94µM*	-3.0%	0.4	-1.3%
COc1cc(F)cc(-c2ccc3c(c2)c(-c2cccs2)c(-c2cc(OC)cc(OC)c2)n3C)c1	.	22.4µM*	1.2	1.9%
CCC(C)(C)NC(=O)C(c1ccccn1)N(C(=O)c1csnn1)c1ccc(C)cc1 (stereo unspecified)	-16.4%	-0.7%	-33.9*	2.2%[11.5 µM]
CCOC(=O)N1CCN(C(=O)c2ccc(Cn3c(=S)[nH]c4cc5c(cc4c3=O)OCO5)cc2)CC1	2.1%	-4.6%	-0.6	.
CCOC(=O)CSc1nc(C(C)C)nc2ccccc12	-0.2%	-4.8%	-42.5*	0.1%
CCCC(=O)N1c2ccccc2C(N(C(C)=O)c2ccccc2)CC1C (stereo unspecified)	-10.1%	-0.1%	-2.9	3.0%
COc1ccc(-c2oc3ccccc3c2C(=O)OCc2ccccc2)cc1	6.6%	-1.4%	-33.3*	?
COCCCNCCOCCOc1ccc(C)cc1[N+](=O)[O-]	-8.5%	0.3%	-39.7*	4.2%
COc1ccc(-c2nc3n(c2C)CCC3)cc1	-16.4%	-3.7%	-2.5	25.1µM*
CC(C)CN(CC(C)C)CC(O)COc1ccccc1Br (stereo unspecified)	3.4%	-0.1%	-0.5	20µM*
COc1ccccc1OC(=O)Nc1ccc(Cl)cc1	5.5%	0.0%	-2.6	0.708µM*
O=C(Cn1sc2ccccc2c1=O)NC12CC3CC(CC(C3)C1)C2	15.8µM*	1.4%	0.8	-6.0%
COc1ccccc1OCC(=O)NNC(=O)Nc1ccc(Cl)cc1	-11.1%	1.6%	-1.4	-0.5%
Cc1onc(-c2ccccc2)c1C(O)c1ccc(F)cc1 (stereo unspecified)	-20.8%	?	0.6	31.6µM*
O=C(O)CN1C(=O)/C(=C/c2ccccc2Cl)Oc2ccccc21	65.9%	-3.2%	0.0	5.4%
COc1ccc(C(=O)NC(C)C2CC3CCC2C3)cc1 (stereo unspecified)	-23.8%	-1.7%	0.1	2.3%
COc1cccc(C(=O)Nc2ccc(Cl)c(-c3nc4ccccc4[nH]3)c2)c1	13.9%	.	.	.
CC1Cc2cc(S(=O)(=O)CCC(=O)NCc3ccccc3Cl)ccc2N1C(=O)C1CC1 (stereo unspecified)	-8.2%	.	.	.
CSc1ccc(C2Nc3cccc4cccc(c34)N2)cc1	-8.7%	0.8%	1.5	-0.7%
CC(c1ccco1)N(C(=O)c1cccc(S(=O)(=O)N(C)C)c1)c1ccccn1 (stereo unspecified)	-0.6%	2.3%	-51.0*	2.2%
Cc1cc(Cl)c2oc(C(=O)N3CCN(C(=O)c4ccco4)CC3)c(C)c2c1	-5.5%	-2.2%	-0.4	3.4%
SMILES	Anesthetic bind	MmCpn inh	CCT chaperon mod	AT treatment
O=c1n(Cc2ccccc2)c(O)c2n1Cc1ccccc1N=C2c1ccccc1	.	.	-40.4*	.
CCOC(=O)CSc1nc2cc3c(cc2cc1C#N)OCCO3	-11.0%	-28.5%	-39.1*	-3.2%
CN(Cc1ccccc1F)C(=O)c1ccc(Oc2ccccc2)cc1	-19.5%	0.4%	1.0	14.1µM*
CC(NC(=O)c1ccc(N(C)C)cc1)C1CC2CCC1C2 (stereo unspecified)	-21.6%	-11.0%	-44.2*	1.9%
O=C(CNC(=O)c1ccc2c(c1)OCO2)N/N=C(Br)/C=C/c1ccccc1	7.08µM*	-0.8%	0.5	.
Cc1cc(NC(=O)C2CCCO2)ccc1Br (stereo unspecified)	-7.6%	1.1%	-107.3*	2.1%
Cc1sc2nc(-c3cccs3)oc(=O)c2c1C	15.0%	2.2%	-0.6	27.3%
Cc1ccc(O)c(C(CC(=O)NCC2(c3ccccc3)CCCC2)c2ccccc2)c1 (stereo unspecified)	-11.0%	.	.	.
COc1ccc(C2c3ccc(O)cc3Oc3ncn(CCCO)c(=N)c32)cc1 (stereo unspecified)	-8.2%	2.1%	0.0	25.1µM*
CCCNC(=O)CN1C(=O)COc2ccc(S(=O)(=O)N3CC(C)CC(C)C3)cc21 (stereo unspecified)	-8.0%	-1.3%	-46.3*	-3.0%
COc1ccc2nc(NC(=O)c3nc(SCc4cccc(C)c4)ncc3Cl)sc2c1	-4.5%	.	.	.
CCn1c2c(c3cc(Br)ccc31)CCC/C2=N\O	-19.8%	.	0.7	.

Compound activity: PubChem BioAssay, National Center for Advancing Translational Sciences (NCATS)
